The text below walks through data of PubChem BioAssay AID504710 (Sanford-Burnham Center for Chemical Genomics, 2011).

Active and inactive are the calls of the source.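 The calls were made as follows: active = inhibition reaching about 16% in any single replicate (limit read from the data); inactive = the rest.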

In the assay the target is Hexokinase HKDC1 (Homo sapiens) (UniProt Q2TB90). The experiment in a line: compounds lowering human HKDC1 activity – biochemical, single concentration, confirmation (AID 504710). Conditions: recombinant HKDC1, G6PDH/diaphorase/resazurin fluorescence; at 20 µM; stronger effect = higher value.
Hexokinase HKDC1 (Homo sapiens), sequence (Q2TB90 whole entry, looked up): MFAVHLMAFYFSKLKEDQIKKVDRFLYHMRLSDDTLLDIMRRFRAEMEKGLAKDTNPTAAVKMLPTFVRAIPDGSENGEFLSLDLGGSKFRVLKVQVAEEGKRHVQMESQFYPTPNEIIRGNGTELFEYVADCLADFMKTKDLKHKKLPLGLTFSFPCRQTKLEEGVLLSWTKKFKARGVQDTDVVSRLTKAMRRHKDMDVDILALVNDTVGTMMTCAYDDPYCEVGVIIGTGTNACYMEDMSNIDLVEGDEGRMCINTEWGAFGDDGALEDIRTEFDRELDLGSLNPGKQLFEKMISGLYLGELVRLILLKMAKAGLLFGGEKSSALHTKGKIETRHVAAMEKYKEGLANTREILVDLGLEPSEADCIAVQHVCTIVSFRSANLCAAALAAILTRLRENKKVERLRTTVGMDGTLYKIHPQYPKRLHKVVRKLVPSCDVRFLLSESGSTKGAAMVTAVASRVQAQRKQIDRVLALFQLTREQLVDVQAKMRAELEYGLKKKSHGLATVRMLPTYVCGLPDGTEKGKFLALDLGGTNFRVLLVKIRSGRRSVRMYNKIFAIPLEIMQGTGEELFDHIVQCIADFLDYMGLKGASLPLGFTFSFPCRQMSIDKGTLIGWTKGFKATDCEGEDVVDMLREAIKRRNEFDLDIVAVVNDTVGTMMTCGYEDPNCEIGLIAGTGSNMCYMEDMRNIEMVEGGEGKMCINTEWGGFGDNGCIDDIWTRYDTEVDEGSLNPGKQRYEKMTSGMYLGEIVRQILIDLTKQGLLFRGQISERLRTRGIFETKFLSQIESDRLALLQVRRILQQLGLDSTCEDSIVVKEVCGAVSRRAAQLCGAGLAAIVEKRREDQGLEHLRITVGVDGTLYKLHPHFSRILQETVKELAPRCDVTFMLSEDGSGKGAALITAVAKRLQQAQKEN
As usually defined, the inhibition is the relative decrease from the control value, in per cent. `CC1COCC(C)N1C1=C(Cl)C(=O)c2ccccc2C1=O` (stereo unspecified): the inhibition is 43.5% (active).

As for `CC(=NNC(=S)Nc1cccc(Cl)c1)c1ccccn1`, the inhibition is -63.5% (inactive).

For `Cc1cc2cc(CCNC(=O)c3ccc(S(=O)(=O)N4CCOCC4)cc3)c(=O)[nH]c2cc1C`, the inhibition is 45% (active).

Take `Cc1ccc(S(=O)(=O)/N=C2/C=C(Sc3ncn[nH]3)C(=O)c3ccccc32)cc1`: the inhibition is 63.3% (active).

For `Cc1ccc(-n2c3nc(=O)[nH]c(=O)c-3cc3cc([N+](=O)[O-])ccc32)cc1C`, the inhibition was 65.3% (active).

As to `COC1=CC(=O)C=C(OC)C1=O`, the inhibition is 75.2% (active).

On to `CCN=C1NN=C(c2ccc(C)cc2)CS1`, for which the inhibition was -52% (inactive).

With `O=C(O)CSc1cc(NS(=O)(=O)c2cccc([N+](=O)[O-])c2)c2ccccc2c1O`, the inhibition was 47.9% (active).

Regarding `O=c1c2ccccc2nc(/C=C/c2cccnc2)n1CCc1ccccc1`, the inhibition is 38.8% (active).

Consider `Cc1nc2c(O)c3c(c(O)c2nc1C)C1C=CC3CC1`, for which the inhibition is 89.5% (active).

As for `Cc1nc2c(c(=O)c3ccccc3n2C)c(=O)n1-c1ccc(F)cc1`, the inhibition is 52.9% (active).

`COc1ccc(NC(=O)CSc2ccc(-c3cccnc3)nn2)c(OC)c1`: the inhibition was 38.8% (active).

As for `O=C1C(N2CCOCC2)=C(n2nnc3ccccc32)C(=O)c2ccccc21`, the inhibition was 54.8% (active).

For the compound `COP(=O)(OC)c1ccc(NCc2cc(O)ccc2O)cc1`, the inhibition was 53.1% (active).

For the compound `CCOC(=O)CSc1nc2ccc(C)cc2n2cnnc12`, the inhibition is 63.8% (active).

As to `Cc1cc(C2=NNC(=Nc3ccc(S(=O)(=O)N4CCOCC4)cc3)SC2)c(C)n1CC1CCCO1` (stereo unspecified), the inhibition is -55.8% (inactive).
